According to PubChem BioAssay (NCATS):
Activity calls are given as the source filed them. Calls follow the shape of the dose curve; as a rule, active = well fitted curve in the direction sought with a large enough effect; inconclusive = small, poorly fitted or top-dose-only effect, or effect the other way, or another doubt; inactive = no such curve, though single readings can be large or run the other way.

Assay: qHTS for inhibitors of adenylyl cyclases using a fission yeast platform: a pilot screen against the NCATS LOPAC library (AID 1347410)
Conditions: S. pombe CHP2027, fbp1-GFP fluorescence, 18 h, yeast expressing mammalian AC9 and human GNAS; series mostly up to 57.5 µM
Procedure, shortened: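 Inhibition of GNAS-stimulated AC9 activity in S. pombe was inferred from derepression of a PKA-repressed fbp1-GFP reporter, measured as cytometric fluorescence after 18 h at 30C with compounds at up to 57 µM.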
For `COC(=O)[C@H]1[C@H]2C[C@H]3c4[nH]c5ccccc5c4CCN3C[C@H]2CC[C@@H]1O`, the outcome was “inactive”.
For `CNCCC(Oc1ccccc1C)c1ccccc1` (centres undefined), the outcome was “inactive”.
For `O=C1CCC(c2ccc(-n3ccnc3)cc2)=NN1`, the outcome was “inactive”.
In the case of `N[C@@H](Cc1cnc[nH]1)C(=O)O`, the outcome is reported as “inactive”.
In the case of `CC1(C)CCC(NC(=O)[C@@H](N)CCC(=O)O)CC1`, the outcome is reported as “inactive”.
For `CC[C@H](C)C(=O)O[C@H]1CCC=C2C=C[C@H](C)[C@H](CC[C@@H]3C[C@@H](O)CC(=O)O3)[C@H]21`, the outcome was “inactive”.
In the case of `Nc1cc(Cl)c(NC2=NCCN2)c(Cl)c1`, the outcome is reported as “inactive”.
In the case of `N[C@H](CO)C(=O)O`, the outcome is reported as “inactive”.
In the case of `C[N+]1(CCCCC[N+]2(C)CCCC2)CCCC1`, the outcome is reported as “inactive”.
For `Oc1ccc(O)cc1`, the outcome was “inactive”.
In the case of `CC(CCc1ccccc1)NCC(O)c1ccc(O)c(C(N)=O)c1` (centres undefined), the outcome is reported as “inactive”.
With `CCCn1c(=O)[nH]c(=O)c2[nH]cnc21` the outcome was “inactive”.
In the case of `C1CCc2nnnn2CC1`, the outcome is reported as “inactive”.
In the case of `CC(=O)O[C@H]1C[C@@H]2CC[C@@H]3[C@H](CC[C@@]4(C)[C@H]3C[C@H]([N+]3(C)CCCCC3)[C@@H]4OC(C)=O)[C@@]2(C)C[C@@H]1[N+]1(C)CCCCC1`, the outcome is reported as “inactive”.
In the case of `CCC(NC(C)C)C(O)c1ccc(O)c(O)c1` (centres undefined), the outcome is reported as “inactive”.
With `O=C(O)c1cc2cc(Cc3cccnc3)ccc2o1` the outcome was “inactive”.
With `CC(C)COC(=O)OCN1C(=O)CN(CCN2CC(=O)N(COC(=O)OCC(C)C)C(=O)C2)CC1=O` the outcome was “inactive”.
In the case of `CN1C2CCC1CC(OC(=O)c1c[nH]c3ccccc13)C2` (centres undefined), the outcome is reported as “inactive”.
With `CCCC1O[C@@H]2C[C@H]3[C@@H]4CCC5=CC(=O)C=C[C@]5(C)[C@H]4[C@@H](O)C[C@]3(C)[C@]2(C(=O)CO)O1` (some centres undefined) the outcome was “inactive”.
